# Epigenetic derep: epigenetic control regulation, reporter derepression. murine LDR cells, GFP reporter derepression, 30 h. Potency, µM (doses to about 53.9 µM), without a hit: top-dose GFP activation, usual class: activators. 280,000 tested, 0.2% active. AID 1865; note: % of control where 0% means no effect; nearly all actives have a fitted effect of over 60% in size
#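 Reporter derepression read as number of fluorescent GFP-positive objects, 20-120 um in size, counted by laser-scanning cytometer. Mouse LDR line with an epigenetically silenced CMV-GFP locus; compound incubation 30 h, 37 C.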
# GCN5L2 inh: blocks human GCN5L2 histone acetyltransferase; Potency, µM (top dose mostly 58.9 µM), without a hit: at the top dose activity change, negative = inhibition, actives largely listed as inhibitors; Q92830; GCN5L2 HAT assay, ThioGlo1 CoA-SH fluorescence; AID 504327; 390,000 tested, 0.21% active; note: % is set by controls: 0 for no effect and ±100 for the full control effect
#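 Compounds, pin-transferred from DMSO stocks, meet 20nM GCN5L2 for 15 min before the reaction begins with H3(1-25) peptide (75uM) and acetyl-CoA (70uM). Thiol-reactive ThioGlo1 reports CoA release over 20 min at room temperature.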
# IMPase Li inh: IMPase inhibition in cells with lithium potentiation. 210,000 tested, 0.35% active. AID 1457. CHO-M1 cells, IP1 TR-FRET (IP-One), carbachol + lithium. Potency, µM (top dose mostly 59.4 µM), without a hit: top-dose activity, negative = IMPase inhibition, actives largely listed as inhibitors;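 note: IP1 builds up when IMPase is blocked and the TR-FRET signal falls; plate controls were basal vehicle for no effect and high inhibitor control for full effect; nearly all actives have a fitted effect of over 50% in size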
#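 CHO cells stably expressing M1 receptor (2000/well, cultured 16–30 h) treated 30 min at 37C with compound plus low lithium. Cytosolic IP1 by TR-FRET (665/620 ratio and 620 channel) after 10 min lysis; AC50 by Hill fit.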
# NPSR antagonist: blocks cAMP signaling of the human neuropeptide S receptor; AID 1461; CHO-NPSR cells, cAMP TR-FRET, antagonist mode; Q6W5P4; Potency, µM (series often up to 38.3 µM), inactives show top-dose activity change, negative = inhibition, usual class: inhibitors; 220,000 tested, 1% active; note: % is set by controls: 0 for no effect and ±100 for the full control effect; nearly all actives have a fitted effect of over 50% in size
# Sfp inh: inhibitors of Bacillus subtilis Sfp phosphopantetheinyl transferase | Biochemical Sfp PPTase activity, qHTS | Potency, µM, for inactives: largest response in the series, negative = inhibition, usual class: inhibitors | 310,000 tested, 3.5% active | AID 1490;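 note: the enzyme is Sfp with the accession as filed and its product quenches rhodamine fluorescence; 0% = enzyme reaction without inhibitor and -100% = no enzyme wells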
#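 With Hepes-Na pH 7.6 buffer containing 10 mM MgCl2, Sfp (15 nM) modified BHQ-2-YbbR (12.5 uM) using rhodamine-CoA (5 uM). Two reads 30 minutes apart at 525/598 nm yielded each well's rate.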
# KDM4E inh: blocks human JMJD2E demethylase activity; B2RXH2; JMJD2E catalytic domain, FDH-coupled NADH fluorescence (FDH is formaldehyde dehydrogenase); Potency, µM (highest dose often 57.1 µM), for the others: at the highest dose activity change, negative = inhibition, hits mostly inhibitors; 230,000 tested, 1.6% active; active = well fitted inhibition curve with a large enough effect, not every such curve was filed as active; inconclusive = small, poorly fitted or top-dose-only effect, or another doubt; inactive = no such curve, though single readings can be large or run the other way;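 note: 0% = wells with enzyme and -100% = buffer wells without enzyme; nearly all actives have a fitted effect of over 50% in size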
# Target sequence (B2RXH2 1-337 limits assumed): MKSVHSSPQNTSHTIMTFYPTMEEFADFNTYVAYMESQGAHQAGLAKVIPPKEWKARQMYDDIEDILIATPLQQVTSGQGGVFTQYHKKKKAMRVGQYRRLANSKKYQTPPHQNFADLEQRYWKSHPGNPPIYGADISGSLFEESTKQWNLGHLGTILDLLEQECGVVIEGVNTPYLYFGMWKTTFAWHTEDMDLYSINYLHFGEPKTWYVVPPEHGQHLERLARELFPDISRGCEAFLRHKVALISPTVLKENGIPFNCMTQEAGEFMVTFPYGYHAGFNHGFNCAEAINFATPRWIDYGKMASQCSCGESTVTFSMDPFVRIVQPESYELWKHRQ
# Sfp PPTase conf: Sfp phosphopantetheinyl transferase inhibition, confirmation | shares compounds with Sfp inh | Sfp PPTase enzymatic assay, qHTS titration | Potency, µM (series often up to 114 µM), for inactives: top-dose activity change, negative = inhibition, actives largely listed as inhibitors | 380 tested, 79% active;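 note: plate controls were uninhibited Sfp reaction for no effect and no enzyme control for full effect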
# Target sequence (Q9F4F7 whole entry, looked up): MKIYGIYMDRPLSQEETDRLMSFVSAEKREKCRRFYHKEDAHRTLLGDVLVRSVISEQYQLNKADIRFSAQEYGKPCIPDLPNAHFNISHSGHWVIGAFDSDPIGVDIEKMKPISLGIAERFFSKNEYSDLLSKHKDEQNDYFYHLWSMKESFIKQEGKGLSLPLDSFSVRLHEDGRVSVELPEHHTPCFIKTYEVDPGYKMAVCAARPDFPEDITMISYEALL
# * = called active by the depositor; ? = inconclusive; . = not tested or not shown; ! = a repeat was not active; [ ] = another dose, or the depositor's remark. A selection: hits, their analogues and other compounds. The true share with any hit is near 3.6%. Unless noted, calls come from the whole dose curve; as a rule, active = well fitted curve in the direction sought with a large enough effect; inconclusive = small, poorly fitted or top-dose-only effect, or another doubt; inactive = no such curve, though single readings can be large; an effect the other way counts as inactive or inconclusive. Potency is the fitted concentration of half-maximal effect.
SMILES,Epigenetic derep,GCN5L2 inh,IMPase Li inh,NPSR antagonist,Sfp inh,KDM4E inh,others
CCC[C@H]1C[C@H](C(=O)NC(C(C)Cl)C2O[C@@H](SC)C(OP(=O)(O)O)[C@@H](O)[C@@H]2O)N(C)C1 (some centres undefined),.,-16%,.,.,-12%,.,
CCc1nc(Nc2ccc3c(c2)OCO3)c2oc3ccccc3c2n1,-1%,-8%,10%[38.3 µM],-24%[46.1 µM],-23%,?,
COc1ccc(C(=O)C2CCCN(C(=O)CCc3scnc3C)C2)c(C)c1 (centres undefined),6%,1%,-2%,21%,13µM*,?,Sfp PPTase conf=6%
CCOC(=O)c1ccc(-n2c(CCC(=O)O)ccc2-c2cccs2)cc1,0%,-17%,6%,-43%,25µM*,?,
Cn1ncc2c(c(SCc3ccc(Cl)cc3Cl)nn2C)c1=O,0%,-13%,.,8%,25µM*,-26%,Sfp PPTase conf=17µM*
Cc1ccc(NCc2ccc(O)c3ncccc23)cc1,-1%,-15%,32%,52%,3.5µM*,-2%,Sfp PPTase conf=?
C=CCn1c(O)c(C2=c3ccccc3=NC2=O)c2ccccc21,.,-6%,.,.,45µM*,.,
Cc1ccc(C)c(N2CCN(CCCNC(=O)c3ccc4nc(C(C)C)oc4c3)CC2)c1,-2%,-5%,.,.,.,.,
CSc1nc2oc3c(c2c2nncn12)CC(C)(C)SC3,4%,4%,-6%[38.3 µM],-24%[46.1 µM],40µM*,?,
C=C(C)C(=O)/C=C/CCC/C=C/C(=O)OCC,7%,.,33%,.,-4%,4%,
C=CCNc1nc2c3ccccc3n(C(C)=O)c2s1,-1%,-3%,6%[38.3 µM],-15%[46.1 µM],79µM*,?,
COC(=O)C1=C[C@@H](C(=O)OC)C2C3=C(C(=O)[C@@]2(C)NC(=O)c2ccccc2)[C@H](c2ccccc2)n2c(=O)n(-c4ccccc4)c(=O)n2[C@@H]3C1 (some centres undefined),.,.,.,.,8%,.,
COc1ccccc1CNC(=O)COC(=O)CNS(=O)(=O)c1ccc(C)cc1,.,1%,.,.,28µM*,.,
Cc1ccc2oc(=O)cc(CN3CCCCC3)c2c1,.,-6%,.,.,22%,.,
CCOC(=O)c1cc(CC)sc1NC(=O)CN1CCN(C(=O)c2ccco2)CC1,.,-17%,.,.,40µM*,.,
O=C(NCc1cccnc1)c1ccc(-c2cc(Cl)ccc2Cl)o1,-4%,-8%,9%,11%,56µM*,-2%,
COc1ccc(NC(=S)N(CCC(C)C)C2CCN(C(C)C)CC2)cc1Cl,.,-11%,.,.,4µM*,.,Sfp PPTase conf=1.9µM*
CSc1nc(-c2cccs2)c(C#N)c(=O)[nH]1,1%,-5%,.,?,0%,?,
O=C(NCc1ccco1)c1cc2c(s1)CCCCC2,?,-8%,21%,-15%[46.1 µM],3.5µM*,?,Sfp PPTase conf=?

# Screening data: PubChem BioAssay, National Center for Advancing Translational Sciences (NCATS)
